From PubChem BioAssay (Tox21)
Where “and” joins values, the source holds several entries; their conditions need not be identical. Identical values can stand only once. Results filed as inconclusive are left out. Calls of active or inactive are those of the source. Unless noted, calls come from the whole dose curve; as a rule, active = well fitted curve in the direction sought with a large enough effect in the repeat runs; inconclusive = weak or mixed curves; inactive = no such curve, though single readings can be large; an effect the other way counts as inactive or inconclusive.

Experiments:
[1] = qHTS assay for small molecules that induce genotoxicity in human embryonic kidney cells expressing luciferase-tagged ATAD5 (AID 651632); note: nearly all actives have a fitted effect of over 15% in size
Summary of the method: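 Concentration-response screen for ATAD5 upregulation in HEK293T luciferase reporter cells; 16 hr treatment at 37C, then luminescence after 30 min with Amplite at room temperature.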

[2] = qHTS assay for small molecule agonists of the p53 signaling pathway - cell viability (AID 651633; calls by dose curve;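 note: p53RE-bla HCT reporter cells with a stable beta-lactamase p53 reporter; nearly all actives have a fitted effect of over 30% in size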)
Summary of the method: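 Viability counter-read: CellTiter-Glo luminescence (30 min, room temperature) in the same p53RE-bla plates. These plates had been exposed to compounds for 16 h at 37 C.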

[3] = qHTS assay for small molecules that induce genotoxicity in human embryonic kidney cells expressing luciferase-tagged ATAD5 - cell viability (AID 651634; calls by dose curve; note: nearly all actives have a fitted effect of over 25% in size)
Summary of the method: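 15.5 hr compound or vehicle exposure of HEK293T cells expressing luciferase-tagged ATAD5 at 37C; live-cell protease activity is read by fluorescence after 30 min of CellTiter-Fluor.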

[4] = qHTS assay for small molecule disruptors of the mitochondrial membrane potential - cell viability (AID 720634; calls by dose curve;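 note: human HepG2 liver cancer cells; nearly all actives have a fitted effect of over 20% in size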)
Summary of the method: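 In this qHTS format, HepG2 cells plated overnight were pinned with compound, incubated 1 hr, and assayed for ATP luminescence with CellTiter-Glo after m-MPI dye addition.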

[5] = qHTS assay for small molecule disruptors of the mitochondrial membrane potential (AID 720635)
Summary of the method: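 Mitochondrial membrane potential tracked with Mito-MPS dye, red aggregates (ex 540/em 590 nm) against green monomers (ex 490/em 535 nm). Compound treatment 1 hr at 37C, dye 30 min in HepG2.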

[6] = qHTS assay to test for compound auto fluorescence at 590 nm (red) in HepG2 cells (AID 720674)
Summary of the method: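 We screened compounds on adherent HepG2 cells, incubating them for an hour at 37 C in 5% CO2 before reading emission at 590 nm under 540 nm excitation; values reflect equivalence to Rose Bengal sodium fluorescence.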

[7] = qHTS assay to test for compound auto fluorescence at 535 nm (green) in HepG2 cells (AID 720675)
[8] = qHTS assay to test for compound auto fluorescence at 460 nm (blue) in HEK293 cells (AID 720678)
Summary of the method: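 HEK293, 2,000 cells/well, 10% dialyzed FBS; attach 4-5 hr 37C; pin compound or DMSO; o/n 37C/5% CO2; fluorescence 405/460 nm; triamterene-equivalent units.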

[9] = qHTS assay to test for compound auto fluorescence at 590 nm (red) in HEK293 cells (AID 720679)
Summary of the method: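 Intensity at 540nm excitation and 590nm emission is reported as Rose Bengal sodium-equivalent autofluorescence. Measurements followed overnight exposure (37C, 5% CO2) of HEK293 cells, 2,000 per well, to 23 nL compound.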

[10] = qHTS assay to test for compound auto fluorescence at 535 nm (green) in HEK293 cells (AID 720680)
[11] = qHTS assay to test for compound auto fluorescence at 460 nm (blue) in HEK293 cell free culture (AID 720681)
Summary of the method: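 Blue fluorescence (Ex 405/Em 460 nm, triamterene-equivalent) was read immediately after pin transfer of compound or DMSO into medium (DMEM, 10% FBS) without cells.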

[12] = qHTS assay to test for compound auto fluorescence at 535 nm (green) in HEK293 cell free culture (AID 720682)
Summary of the method: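 Each library compound, or DMSO control, is added by pintool to medium alone, comprising DMEM and 10% FBS. Emission at 535 nm following 485 nm excitation is quantified against fluorescein.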

[13] = qHTS assay to test for compound auto fluorescence at 590 nm (red) in HEK293 cell free culture (AID 720683)
Summary of the method: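 Red-channel autofluorescence of compounds in culture medium (DMEM, 10% FBS), no cells, measured at 540/590 nm. Rose Bengal sodium is the reference fluorophore for equivalence.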

[14] = qHTS assay to test for compound auto fluorescence at 590 nm (red) in HepG2 cell free culture (AID 720684)
Summary of the method: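 No cells present: MEM + 10% FBS only. Compound pinned in, red label read (540/590 nm). Activity = fluorescence equivalent to Rose Bengal sodium.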

[15] = qHTS assay to test for compound auto fluorescence at 460 nm (blue) in HepG2 cell free culture (AID 720685)
Summary of the method: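 Cell-free plates of MEM plus 10% FBS received 23 nL compound or DMSO vehicle; blue-channel (405/460 nm) intensity scored against triamterene as reference fluorophore.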

[16] = qHTS assay to test for compound auto fluorescence at 535 nm (green) in HepG2 cell free culture (AID 720686)
[17] = qHTS assay to test for compound auto fluorescence at 460 nm (blue) in HepG2 cells (AID 720687)
Summary of the method: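 Blue-channel autofluorescence (Ex/Em 405/460 nm, triamterene-equivalent) was measured after 1 hr compound exposure at 37 C, 5% CO2. Cells were HepG2, plated overnight at 37 C in MEM plus 10% FBS.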

[18] = target: Glucocorticoid receptor (Homo sapiens) (UniProt P04150); assay: qHTS assay to identify small molecule agonists of the glucocorticoid receptor (GR) signaling pathway (AID 720691; active = well fitted activation curve with a large enough effect in the signal ratio in the repeat runs, not every such curve was filed as active; the % refers to the signal ratio)
Chain of Glucocorticoid receptor (Homo sapiens) (P04150 whole entry, looked up): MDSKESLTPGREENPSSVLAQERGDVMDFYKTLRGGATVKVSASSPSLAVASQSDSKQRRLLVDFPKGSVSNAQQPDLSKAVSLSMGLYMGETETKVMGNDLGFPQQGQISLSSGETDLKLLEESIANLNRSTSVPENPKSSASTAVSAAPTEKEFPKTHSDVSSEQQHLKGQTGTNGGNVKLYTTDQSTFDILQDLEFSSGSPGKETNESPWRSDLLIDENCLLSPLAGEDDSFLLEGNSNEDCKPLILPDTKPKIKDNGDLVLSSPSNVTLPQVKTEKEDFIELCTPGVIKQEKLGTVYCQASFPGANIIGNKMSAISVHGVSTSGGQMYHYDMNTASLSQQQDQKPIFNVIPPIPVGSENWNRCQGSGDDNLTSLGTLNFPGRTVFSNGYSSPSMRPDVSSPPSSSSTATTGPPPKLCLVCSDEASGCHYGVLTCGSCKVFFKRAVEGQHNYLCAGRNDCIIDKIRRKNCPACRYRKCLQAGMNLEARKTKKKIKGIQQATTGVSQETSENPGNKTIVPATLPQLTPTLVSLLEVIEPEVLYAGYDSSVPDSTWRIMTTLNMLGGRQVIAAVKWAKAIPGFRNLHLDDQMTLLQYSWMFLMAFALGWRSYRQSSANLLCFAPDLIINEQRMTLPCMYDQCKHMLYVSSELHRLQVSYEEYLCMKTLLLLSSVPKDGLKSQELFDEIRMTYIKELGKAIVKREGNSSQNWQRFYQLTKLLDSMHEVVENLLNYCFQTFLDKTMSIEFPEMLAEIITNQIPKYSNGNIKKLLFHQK
Summary of the method: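 Measures GR pathway activation through a GRE-beta-lactamase reporter stably integrated in HeLa cells, with 18 h compound treatment at 37 C and fluorescence detection using a FRET substrate.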

[19] = target: Glucocorticoid receptor (Homo sapiens) (UniProt P04150); assay: qHTS assay to identify small molecule antagonists of the glucocorticoid receptor (GR) signaling pathway (AID 720692; active = well fitted inhibition curve with a large enough effect in the signal ratio in the repeat runs, not every such curve was filed as active; the % refers to the signal ratio)
Summary of the method: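 Tox21 10K library screened in concentration-response for blockade of dexamethasone (5 nM final)-induced GRE-bla reporter activity in HeLa cells; 18 h treatment, fluorescence read.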

[20] = qHTS assay for identifying genotoxic compounds that show differential cytotoxicity against isogenic chicken DT40 cell lines with known DNA damage response pathways - wild type cell line (AID 743012); note: nearly all actives have a fitted effect of over 60% in size
Summary of the method: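 Endpoint: CellTiter-Glo luminescence, 30 min RT. Cells: wild type DT40, 300/well. Exposure: compounds in DMSO, 40 h, 37 C/5% CO2, after ~0.5 h pre-incubation.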

[21] = qHTS assay for identifying genotoxic compounds that show differential cytotoxicity against isogenic chicken DT40 cell lines with known DNA damage response pathways - Rev3 mutant cell line (AID 743014); note: nearly all actives have a fitted effect of over 55% in size
[22] = qHTS assay for identifying genotoxic compounds that show differential cytotoxicity against isogenic chicken DT40 cell lines with known DNA damage response pathways - Rad54/Ku70 mutant cell line (AID 743015); note: nearly all actives have a fitted effect of over 60% in size
[23] = qHTS assay to identify small molecule antagonists of the androgen receptor (AR) signaling pathway - cell viability counter screen (AID 743033; note: nearly all actives have a fitted effect of over 45% in size)
[24] = qHTS assay to identify small molecule antagonists of the androgen receptor (AR) signaling pathway using the MDA cell line - cell viability counter screen (AID 743041; note: nearly all actives have a fitted effect of over 45% in size)
Summary of the method: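 Using the breast carcinoma line MDA-kb2 AR-luc, test chemicals were co-incubated with R1881 for 16 h; CellTiter-Fluor reagent, added at 15.5 h, provided a fluorescence measure of live cells.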

[25] = qHTS assay to identify small molecule antagonists of the thyroid receptor (TR) signaling pathway (AID 743065); note: nearly all actives have a fitted effect of over 55% in size
Summary of the method: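 Antagonism measured as loss of luciferase signal in GH3 cells stably carrying a TRE-luciferase reporter, co-treated with compound and T3 (1 nM final) for 23.5 h at 37 C. Viability was read in the same well by CellTiter-Fluor.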

[26] = test system: thyroid hormone receptor (rat, GH3 cells); assay: qHTS assay to identify small molecule agonists of the thyroid receptor (TR) signaling pathway (AID 743066; calls by dose curve)
[27] = qHTS assay to identify small molecule antagonists of the estrogen receptor alpha (ER-alpha) signaling pathway - cell viability counter screen (AID 743074; calls by dose curve;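 note: HEK293 cells carrying ER-alpha-UAS-bla reporter stimulated with 17beta-estradiol; nearly all actives have a fitted effect of over 45% in size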)
[28] = qHTS assay to identify small molecule antagonists of the estrogen receptor alpha (ER-alpha) signaling pathway using the BG1 cell line - cell viability counter screen (AID 743081);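 note: compound given together with 17beta-estradiol as the ER stimulus; nearly all actives have a fitted effect of over 45% in size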
[29] = qHTS assay to identify small molecule that activate the aryl hydrocarbon receptor (AhR) signaling pathway - cell viability counter screen (AID 743086)
Summary of the method: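 Cytotoxicity counter screen: CellTiter-Fluor signal (30 min, 37 C) in 4000 HepG2 cells/well carrying the DRE-luciferase reporter, following 24 h compound exposure at 37 C.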

[30] = qHTS assay to identify small molecule antagonists of the estrogen related receptor (ERR) signaling pathway from Tox21 library - cell viability counter screen (AID 1224834); note: nearly all actives have a fitted effect of over 30% in size
Summary of the method: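 Seeded ERR cells were rested 6 h at 37 C/5% CO2 before compounds, positive and negative controls or DMSO were added. Incubation continued for 17.5 h, and viability was then quantified by CellTiter-Fluor fluorescence.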

[31] = qHTS assay to identify small molecule antagonists of the estrogen related receptor signaling pathway with the pleiotropic PPARgamma coactivator (PGC) from Tox21 10K library - cell viability counter screen (AID 1224840; active = well fitted cell-killing curve with a large enough effect in the repeat runs, not every such curve was filed as active; note: nearly all actives have a fitted effect of over 40% in size)
Summary of the method: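 Seeded PGC/ERR cells (2,000/well, 6 h, 37 C/5% CO2) get compound by pin tool; 17.5 h incubation at 37 C; CellTiter-Fluor added, 30 min, fluorescence measured.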

[32] = qHTS assay to identify small molecule antagonists of the estrogen related receptor signaling pathway with the pleiotropic PPARgamma coactivator (PGC) from Tox21 10K library (AID 1224841; call rule not given here; note: actives are mostly falling curves and most rising ones were filed inactive; nearly all actives have a fitted effect of over 50% in size)
Summary of the method: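 Test chemicals dissolved in DMSO were applied to pre-incubated (6 h) PGC/ERR cells at 2,000 cells/well for an 18 h, 37 C treatment; reporter luminescence was then read using One-Glo.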

[33] = qHTS assay to identify small molecule agonists of the estrogen related receptor signaling pathway with the pleiotropic PPARgamma coactivator (PGC) from Tox21 10K library (AID 1224842); note: nearly all actives have a fitted effect of over 15% in size
Summary of the method: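 Luminescence from One-Glo (30 min, room temperature) measured after PGC/ERR cells had 18 h at 37 C with pinned compound (23 nL in DMSO). Cells had been seeded at 2,000 per well and pre-incubated 6 h.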

[34] = qHTS assay to identify small molecule antagonists of the estrogen related receptor (ERR) signaling pathway from Tox21 library (AID 1224848); note: nearly all actives have a fitted effect of over 50% in size
Summary of the method: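 ERR cell line, 2,000 cells/well. 6 h settle, then compound (DMSO) added; 18 h at 37 C; ONE-Glo luminescence after 30 min RT.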

[35] = qHTS assay to identify small molecule agonists of the estrogen related receptor (ERR) signaling pathway from Tox21 library (AID 1224849; calls by dose curve; note: nearly all actives have a fitted effect of over 15% in size); conditions: ERR reporter cell line, ONE-Glo luciferase, 18 h; at 92.4 µM (top of the series) unless noted
Summary of the method: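 Tox21 compounds tested for ERR agonism in an NTP reporter cell line: 18 h treatment at 37 C, then ONE-Glo luminescence.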

[36] = qHTS assay to identify small molecule antagonists of the estrogen receptor alpha (ER-alpha) signaling pathway using the BG1 cell line in the presence of 0.1 nM 17-beta-estradiol - cell viability counter screen (AID 1259241); note: nearly all actives have a fitted effect of over 40% in size
Summary of the method: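 In this screen, hormone-deprived VM7Luc4E2 cells were seeded at 4,000 per well, dosed with compound and 0.1 nM estradiol final, and incubated 22 hr at 37C and 5% CO2; fluorogenic live-cell protease signal reported viability.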

[37] = qHTS assay to identify small molecule antagonists of the androgen receptor (AR) signaling pathway using the MDA cell line in the presence of 0.5 nM R1881 - cell viability counter screen (AID 1259242); note: nearly all actives have a fitted effect of over 45% in size
Summary of the method: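 Concentration-response screen of compounds for toxicity in MDA-kb2 reporter cells: 16 hr at 37C with 0.5 nM R1881, endpoint live-cell protease fluorescence measured in the reporter wells.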

[38] = target: Nuclear receptor subfamily 1 group I member 2 (Homo sapiens) (UniProt O75469); assay: Human pregnane X receptor (PXR) small molecule agonists, qHTS assay (AID 1346982); note: nearly all actives have a fitted effect of over 35% in size
Chain of Nuclear receptor subfamily 1 group I member 2 (Homo sapiens) (O75469 whole entry, looked up): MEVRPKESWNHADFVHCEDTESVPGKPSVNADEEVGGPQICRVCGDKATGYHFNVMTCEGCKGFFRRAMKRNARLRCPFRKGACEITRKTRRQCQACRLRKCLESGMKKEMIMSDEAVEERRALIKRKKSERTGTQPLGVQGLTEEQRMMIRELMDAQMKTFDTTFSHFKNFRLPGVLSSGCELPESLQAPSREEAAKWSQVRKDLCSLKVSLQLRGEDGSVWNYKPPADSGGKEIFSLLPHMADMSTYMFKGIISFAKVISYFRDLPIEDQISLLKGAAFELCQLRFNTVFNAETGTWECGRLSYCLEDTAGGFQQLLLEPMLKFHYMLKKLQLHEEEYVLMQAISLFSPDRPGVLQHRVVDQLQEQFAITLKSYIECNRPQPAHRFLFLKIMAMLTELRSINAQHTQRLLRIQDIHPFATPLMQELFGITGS
Summary of the method: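 Stable HepG2 line reporting PXR-mediated CYP3A4 expression via luciferase. Treatment: 24 hr with compounds in DMSO at 37 C. Detection: ONE-Glo luminescence.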

[39] = target: Acetylcholinesterase (Homo sapiens) (UniProt P22303); assay: Acetylcholinesterase (AChE) small molecule antagonists: colormetric cell-based qHTS assay (AID 1347395; calls by dose curve; note: nearly all actives have a fitted effect of over 30% in size)
Chain of Acetylcholinesterase (Homo sapiens) (P22303 whole entry, looked up): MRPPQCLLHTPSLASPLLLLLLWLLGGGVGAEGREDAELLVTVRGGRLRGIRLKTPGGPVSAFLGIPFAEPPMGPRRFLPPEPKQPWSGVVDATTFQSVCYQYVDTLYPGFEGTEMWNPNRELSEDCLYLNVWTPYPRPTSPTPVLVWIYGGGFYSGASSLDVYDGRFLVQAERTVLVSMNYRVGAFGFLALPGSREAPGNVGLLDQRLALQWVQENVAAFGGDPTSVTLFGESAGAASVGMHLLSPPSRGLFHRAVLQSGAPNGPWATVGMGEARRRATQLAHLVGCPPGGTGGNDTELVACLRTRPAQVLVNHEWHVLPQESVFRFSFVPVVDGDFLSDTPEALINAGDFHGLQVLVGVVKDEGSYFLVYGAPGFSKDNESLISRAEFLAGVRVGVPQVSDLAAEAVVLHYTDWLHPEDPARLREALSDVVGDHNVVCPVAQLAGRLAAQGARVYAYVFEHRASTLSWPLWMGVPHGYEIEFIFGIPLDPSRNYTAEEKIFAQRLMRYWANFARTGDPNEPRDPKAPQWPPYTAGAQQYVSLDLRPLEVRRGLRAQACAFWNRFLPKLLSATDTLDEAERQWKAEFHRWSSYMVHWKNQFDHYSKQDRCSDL
Summary of the method: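 After overnight attachment at 37 C, SH-SY5Y cells get 30 min compound exposure; detection cocktail (acetylthiocholine, DTNB) then incubates 90 min at 37 C, and absorbance reflects AChE-generated thiocholine.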

[40] = target: Acetylcholinesterase (Homo sapiens) (UniProt P22303); assay: Acetylcholinesterase (AChE) small molecule antagonists: enzyme-based qHTS assay (AID 1347397; calls by dose curve; note: nearly all actives have a fitted effect of over 55% in size); conditions: Potency: AChE enzyme activity inhibition; outcome: AChE enzyme activity inhibition
Summary of the method: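 First, recombinant human AChE (50 mU/mL as dispensed) received test compound or DMSO. Second, plates stood 30 min at room temperature. Third, DTNB and acetylthiocholine were added, followed by 10 min at room temperature and colorimetric detection.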

[41] = target: Acetylcholinesterase (Homo sapiens) (UniProt P22303); assay: Acetylcholinesterase (AChE) small molecule antagonists: fluorescence cell-based qHTS assay (AID 1347398; calls by dose curve; note: nearly all actives have a fitted effect of over 50% in size); conditions: Potency: AChE activity; outcome: AChE activity
Summary of the method: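 Homogeneous quantitative HTS format. SH-SY5Y cells seeded at 2,000 per well settle overnight at 37 C. Compound pretreatment runs 30 min (37 C, 5% CO2); substrate/probe mix then reacts 40 min at RT before reading 490/520 nm.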

[42] = target: Acetylcholinesterase (Homo sapiens) (UniProt P22303); assay: Acetylcholinesterase (AChE) small molecule antagonists: enzyme-based qHTS assay with human liver microsomes (AID 1347399; calls by dose curve; note: nearly all actives have a fitted effect of over 60% in size); conditions: Potency: qHTS inhibition; outcome: qHTS inhibition
Summary of the method: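 Recombinant human AChE (50 mU/mL in the enzyme mix) and human liver microsomes (0.25 mg/mL final) were preincubated with compound and NADPH (0.25 mg/mL final) for 30 min at 37 C. Acetylthiocholine/DTNB was then added; thiocholine was read colorimetrically after 10 min at room temperature.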
% is set by controls: 0 for no effect and ±100 for the full control effect.

O=C(O)/C=C/C(=O)O
inactive: Potency [1] | Potency [2] | Potency [3] | Potency [4] | Potency [5] | outcome [6] | Potency [7] | Potency [8] | outcome [9] | Potency [10] | Potency [11] | Potency [12] | outcome [13] | outcome [14] | Potency [15] | Potency [16] | Potency [17] | Potency [18] | Potency [19] | Potency [20] | Potency [21] | Potency [22] | Potency [23] | Potency [24] | Potency [25] | Potency [26] | Potency [27] | Potency [28] | Potency [29] | Potency [30] | Potency [31] | Potency [32] | Potency [33] | Potency [34] | activity change, positive = activation [35] 4.47% and 1.26% | Potency [36] | Potency [37] | Potency [38] | Potency [39] | Potency [40] | Potency [41] | Potency [42]
